Assay results published in PubChem BioAssay (NCATS).
Several values for one entry are separate records, joined by “and”; a condition that tells them apart may be missing. Equal values may be shown once. Results filed as inconclusive are left out. Activity calls are given as the source filed them. Unless noted, calls come from the whole dose curve; as a rule, active = well fitted curve in the direction sought with a large enough effect; inconclusive = small, poorly fitted or top-dose-only effect, or another doubt; inactive = no such curve, though single readings can be large; an effect the other way counts as inactive or inconclusive.

Assays:
[1] = Cell Viability - BJ (AID 421; calls by dose curve;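 note: potency is the fitted concentration of half-maximal effect; cells exposed to compound for 40 hours at 37 °C before readout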); conditions: BJ fibroblast viability, qHTS
Outline: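 Cytotoxicity as drop in intracellular ATP (CellTiter-Glo, 20 min RT) after 40 hr compound exposure of BJ fibroblasts at 37 °C. Titrations scaled between DMSO and 100 uM tamoxifen, Hill-fitted for AC50.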

[2] = Cell Viability - Jurkat (AID 426;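 active = dose-dependent loss of cell ATP signal giving a full or clear fitted curve, ranked by lower potency value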;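 note: potency is the fitted concentration of half-maximal effect; cells exposed to compound for 40 hours at 37 °C before ATP read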); conditions: qHTS
Outline: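 Luminescent ATP read-out (CellTiter-Glo, 20 min at room temperature) after 40 hr compound exposure at 37 °C of Jurkat E6-1 cells, 5000/well. Decreased ATP taken as cytotoxicity; AC50 from standard Hill equation.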

[3] = Cell Viability - Hek293 (AID 427;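 active = compounds whose dose-response curve shows a full or clear partial loss of cell viability, called from curve shape rather than a numeric limit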;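 note: potency is the fitted concentration of half-maximal effect; cells exposed to compound for 40 hours at 37 °C before reading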); conditions: qHTS
Outline: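 Luminescent ATP content (CellTiter-Glo, 20 min at room temperature) was measured after a 40 hr, 37 °C compound exposure of HEK293 cells. AC50 values came from Hill-equation fits of qHTS concentration-response data normalized to DMSO and 100 uM tamoxifen.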

[4] = Cell Viability - SK-N-SH (AID 435; calls by dose curve;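 note: potency is the fitted concentration of half-maximal effect; compound exposure lasted 40 h at 37 °C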); conditions: SK-N-SH neuroblastoma cell viability qHTS
Outline: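 SK-N-SH human neuroblastoma cells (1500/well) were exposed to compounds in complete medium for 40 h at 37 °C, and intracellular ATP was then measured by CellTiter-Glo luminescence. AC50 was taken from Hill fits, normalized to DMSO and 100 uM tamoxifen.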

[5] = Cellular Toxicity (caspase-3) Jurkat (AID 655); conditions: Jurkat caspase-3 activation, luminescence; caspase-3 activation: at 92.2 µM (top of the series), DMSO = 0%, tamoxifen = 100%;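 note: cells exposed to compound for 16 h at 37 °C before reading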
Outline: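 Jurkat cells (5000/well) in complete medium were treated with compounds for 16 hr at 37 °C, then Caspase-Glo 3/7 luminescence was read after 20 min at room temperature. Data normalized to DMSO (basal) and 100 uM tamoxifen (100%); AC50 from Hill fit.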

[6] = Cellular Toxicity (caspase-3) SHSY5Y (AID 657); conditions: SH-SY5Y caspase-3 activation, DMSO zero, 10 µM staurosporine = 100%; series mostly up to 91.7 µM
Outline: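 SH-SY5Y human neuroblastoma cells (1500/well) were treated with compounds for 16 h at 37 °C, then Caspase-Glo 3/7 luminescence was read after 1 h at room temperature. Data normalized to DMSO and 10 uM staurosporine; AC50 from Hill fits.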

[7] = Cellular Toxicity (caspase-3) BJ (AID 658); conditions: BJ fibroblasts, luminescence, normalized: DMSO 0%, staurosporine 100%; series mostly up to 91.7 µM
Outline: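 qHTS, BJ fibroblasts, 1000 cells/well; 5 hr preincubation, 16 hr compound, 37 °C; Caspase-Glo 3/7 reagent, 1 hr RT; luminescence. DMSO = 0%, 10 uM staurosporine = 100%. Hill-equation AC50.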

[8] = Cellular Toxicity (caspase-3) N2a (AID 665); conditions: N2a cells, luminescence, normalized: DMSO 0%, 10 µM staurosporine 100%; series mostly up to 92.2 µM;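 note: compound exposure lasted 16 h at 37 °C before readout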
Outline: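 Luminescent Caspase-Glo 3/7 readout in N2a mouse neuroblastoma cells after 16 h compound exposure at 37 °C. Signal scaled to DMSO (basal) and 10 uM staurosporine (100%). Concentration-response fitted with Hill equation for AC50.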

[9] = Cellular Toxicity (caspase-3) Renal Proximal Tubule (AID 667); conditions: renal proximal tubule cells; series mostly up to 91.7 µM;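 note: cells exposed to compound for 16 hours at 37 °C before detection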
Outline: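 Primary rat proximal tubule cells, 1000/well, 5 h plating at 37 °C, then compound 16 h at 37 °C. Caspase-Glo 3/7 reagent, 1 h RT, luminescence. Normalized to DMSO (basal) and 10 uM staurosporine (100%); Hill-fit AC50.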

[10] = MultiTox-Fluor Cytotoxicity Assay - LYMP1-001 - Dead Cells (AID 946); conditions: LYMP1-001 lymphoblastoid cells, dead-cell protease fluorescence; series mostly up to 92.2 µM
Outline: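 Cytotoxicity as increased dead-cell protease fluorescence (bis-AAF-R110, 485/520 nm), read 60 min after MultiTox-Fluor reagent. Human lymphoblastoid line exposed 16 h; Hill-fitted AC50, with DMSO as 0% and 15 uM tetraoctylammonium bromide as 100%.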

[11] = Cell Viability - LYMP1-002 - Assay at 16 hr (AID 948); conditions: LYMP1-002 lymphoblastoid cell viability; series mostly up to 92.2 µM;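 note: 0% = DMSO alone and full effect = 92 µM tetraoctylammonium bromide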
Outline: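 Human lymphoblastoid cells (LYMP1-002), 2500/well, were preincubated 5 hr at 37 C, then exposed to compounds for 16 hr at 37 C in complete medium. Cellular ATP was read by CellTiter-Glo luminescence after 30 min at room temperature; AC50 from Hill fits.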

[12] = MultiTox-Fluor Cytotoxicity Assay - LYMP1-003 - Dead Cells (AID 961); conditions: LYMP1-003 lymphoblastoid cells, dead-cell protease fluorescence; series mostly up to 92.2 µM; note: nearly all actives have a fitted effect of over 70% in size
Outline: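 Dead-cell protease release, detected as bis-AAF-R110 fluorescence at 485/520 nm, was measured in LYMP1-003 cells after 16 h compound treatment at 37 C. AC50 values came from Hill-modeled qHTS curves normalized to DMSO (0%) and 15 uM tetraoctylammonium bromide (100%).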

[13] = Cell Viability - LYMP1-003 - Assay at 24 hr (AID 963); conditions: LYMP1-003 lymphoblastoid cell viability; series mostly up to 92.2 µM;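 note: plate controls were DMSO only for no effect and tetraoctylammonium bromide positive control for full effect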
Outline: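 CellTiter-Glo luminescence (intracellular ATP) read after 24 hr, 37 C compound exposure of 2500 LYMP1-003 human lymphoblastoid cells/well in complete medium; qHTS concentration series; AC50 via standard Hill equation.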

[14] = Cell Viability - LYMP2-013 (AID 970); conditions: LYMP2-013 lymphoblastoid cells viability; series mostly up to 92.2 µM;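 note: 0% = DMSO only and full inhibition = tetraoctylammonium bromide control; nearly all actives have a fitted effect of over 55% in size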
Outline: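 CellTiter-Glo luminescence (cellular ATP) read after 30 min at RT. Cells: human lymphoblastoid line, 2500/well, 24 hr compound exposure at 37 C. Tetraoctylammonium bromide positive control; AC50 via standard Hill fit of qHTS titrations.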

[15] = Cell Viability - LYMP2-016 (AID 984); conditions: LYMP2-016 lymphoblastoid cell viability, qHTS; series mostly up to 92.2 µM;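 note: cells exposed to compound for 24 hours at 37 °C; % is set by controls: 0 for no effect and ±100 for the full control effect; nearly all actives have a fitted effect of over 55% in size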
Outline: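 Human lymphoblastoid cells (LYMP2-016), 2500/well in complete medium, preincubated 5 hr at 37 C, then compound-treated 24 hr at 37 C. Intracellular ATP read by CellTiter-Glo luminescence after 30 min at room temperature; AC50 from Hill-equation concentration-response fits.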

[16] = Cell Viability - LYMP1-002 - Assay at 24 hr (AID 993); conditions: LYMP1-002 lymphoblastoid cells viability; series mostly up to 92.2 µM; note: % is set by controls: 0 for no effect and ±100 for the full control effect
Outline: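 CellTiter-Glo luminescence (intracellular ATP) after 24 h compound exposure, 37 C, in LYMP1-002 human lymphoblastoid cells; decreased ATP taken as cytotoxicity. AC50 from standard Hill fit of concentration-response curves.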

[17] = qHTS Assay for Identification of Small Molecule Inducers of Hypoxia Response (AID 2120; active = well fitted curve in the direction sought with a large enough effect in the signal ratio, with a control signal flat, not every such curve was filed as active; the % refers to the signal ratio; note: 0% is about no effect); conditions: hypoxia response reporter cells, beta-lactamase ratio readout; series mostly up to 104 µM
Outline: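 Read-out: CCF4 FRET emission ratio 460nm/530nm (excitation 405nm), converted to %Activity, with AC50 fitted across a compound titration. ME-180 cells carried an HRE-driven beta-lactamase reporter; compound exposure 17 h, 37 degrees C.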

[18] = biological target: Peroxisome proliferator-activated receptor alpha (Homo sapiens) (UniProt Q07869); experiment: qHTS assay for small molecule agonists of the peroxisome proliferator-activated receptor alpha (PPARalpha) signaling pathway (AID 651778); conditions: PathHunter PPARalpha complementation, chemiluminescence, 6 h; active compounds read high; note: % of control where 0% means no effect
Outline: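 Enzyme-fragment complementation assay in which ligand-bound PPARalpha translocates and forms an active enzyme that generates chemiluminescence. Cells were plated overnight, exposed to compound for 6 hr at 37 C, and then given detection reagent for 60 min at room temperature.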

[19] = qHTS assay for cell viability of HEK293 cells (AID 743288); conditions: ATP luminescence (CellTiter-Glo), 18 h, active compounds read low; note: % is set by controls: 0 for no effect and ±100 for the full control effect; nearly all actives have a fitted effect of over 50% in size
Outline: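 After 18 h compound exposure at 37 C, parental HEK293 cells (2,000/well) are lysed with CellTiter-Glo and luminescence is read following 30 min at room temperature.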

[20] = qHTS assay for cell viability of the p53RE-bla HCT-116 cell line (AID 743292); conditions: p53RE-bla HCT-116 viability, ATP luminescence, 16 h; series mostly up to 95 µM; note: % is set by controls: 0 for no effect and ±100 for the full control effect; nearly all actives have a fitted effect of over 55% in size
Outline: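 Luminescent ATP quantitation (CellTiter-Glo) served as the viability read-out; reagent was added after 16 h compound exposure at 37 C and read after 30 min at room temperature. Cells: p53RE-bla HCT-116, 4,000 per well.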

Sequence of Peroxisome proliferator-activated receptor alpha (Homo sapiens) (Q07869 whole entry, looked up, the tested form may be a part): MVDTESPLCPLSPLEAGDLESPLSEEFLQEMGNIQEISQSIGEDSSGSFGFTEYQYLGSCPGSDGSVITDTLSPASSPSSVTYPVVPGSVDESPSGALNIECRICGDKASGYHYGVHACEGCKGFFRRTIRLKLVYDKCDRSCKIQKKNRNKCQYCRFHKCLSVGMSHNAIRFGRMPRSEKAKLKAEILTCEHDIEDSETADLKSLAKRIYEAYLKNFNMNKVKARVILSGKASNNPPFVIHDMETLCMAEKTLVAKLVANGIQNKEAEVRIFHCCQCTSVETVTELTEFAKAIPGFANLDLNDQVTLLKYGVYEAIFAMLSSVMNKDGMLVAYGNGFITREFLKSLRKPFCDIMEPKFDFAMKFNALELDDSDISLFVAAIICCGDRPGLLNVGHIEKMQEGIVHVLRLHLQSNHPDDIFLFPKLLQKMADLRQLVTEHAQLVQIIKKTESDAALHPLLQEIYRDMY

Cc1cc(-c2ccc(N)c(C)c2)ccc1N
inactive: Potency [1] > 92 µM | Potency [2] > 92 µM | Potency [3] > 92 µM | Potency [4] > 92 µM | caspase-3 activation [5] 1% | outcome [6] | outcome [7] | outcome [8] | outcome [9] | outcome [10] | outcome [11] | Potency [12] | outcome [13] | Potency [14] | Potency [15] | Potency [16] | Potency [17] | max response [18] -2.87% and -0.886% and -6.11% | max response [19] -3.44% and 7.54% and -3.02% | Potency [20]

CCCCC(=O)Cl
inactive: Potency [1] > 92 µM | Potency [2] > 92 µM | Potency [3] > 92 µM | Potency [4] > 92 µM | caspase-3 activation [5] 1.28% | outcome [6] | outcome [7] | outcome [8] | outcome [9] | outcome [10] | outcome [11] | Potency [12] | outcome [13] | Potency [14] | Potency [15] | Potency [16] | Potency [17] | max response [18] -8.92% | max response [19] 5.94% | Potency [20]

CCOP(=S)(OCC)Oc1nc(Cl)c(Cl)cc1Cl
inactive: Potency [1] > 92 µM | Potency [2] > 92 µM | Potency [3] > 92 µM | Potency [4] > 92 µM | caspase-3 activation [5] -1.27% | outcome [6] | outcome [7] | outcome [8] | outcome [9] | outcome [10] | outcome [11] | Potency [12] | outcome [13] | Potency [14] | Potency [15] | Potency [16] | Potency [17] | max response [18] 0.508% [middle of 4 runs] | max response [19] -7.97% [middle of 4 runs] | Potency [20]

Cc1ccc2c(c1N)C(=O)c1ccccc1C2=O
inactive: Potency [1] > 92 µM | Potency [2] > 92 µM | Potency [3] > 92 µM | Potency [4] > 92 µM | caspase-3 activation [5] -9.07% | outcome [6] | outcome [7] | outcome [8] | outcome [9] | outcome [10] | outcome [11] | Potency [12] | outcome [13] | Potency [14] | Potency [15] | Potency [16] | Potency [17] | max response [18] -8.43% and -4.54% | max response [19] -21.2% and -23% | Potency [20]

N#CCCCCC#N
inactive: Potency [1] > 92 µM | Potency [2] > 92 µM | Potency [3] > 92 µM | Potency [4] > 92 µM | caspase-3 activation [5] -0.898% | outcome [6] | outcome [7] | outcome [8] | outcome [9] | outcome [10] | outcome [11] | Potency [12] | outcome [13] | Potency [14] | Potency [15] | Potency [16] | Potency [17] | max response [18] -1.89% | max response [19] -18.9% | Potency [20]

C=COC(C)=O
inactive: Potency [1] > 92 µM | Potency [2] > 92 µM | Potency [3] > 92 µM | Potency [4] > 92 µM | caspase-3 activation [5] 1.08% | outcome [6] | outcome [7] | outcome [8] | outcome [9] | outcome [10] | outcome [11] | Potency [12] | outcome [13] | Potency [14] | Potency [15] | Potency [16] | Potency [17] | max response [18] -3.52% | max response [19] -3.61% | Potency [20]

c1ccoc1
inactive: Potency [1] > 92 µM | Potency [2] > 92 µM | Potency [3] > 92 µM | Potency [4] > 92 µM | caspase-3 activation [5] 0.558% | outcome [6] | outcome [7] | outcome [8] | outcome [9] | outcome [10] | outcome [11] | Potency [12] | outcome [13] | Potency [14] | Potency [15] | Potency [16] | Potency [17] | max response [18] 0.928% | max response [19] 0.0286% | Potency [20]

c1ccc(Nc2ccc(Nc3ccccc3)cc2)cc1
inactive: Potency [1] > 92 µM | Potency [2] > 92 µM | Potency [3] > 92 µM | Potency [4] > 92 µM | caspase-3 activation [5] 8.77% | outcome [6] | outcome [7] | outcome [8] | outcome [9] | outcome [10] | outcome [11] | Potency [12] | outcome [13] | Potency [14] | Potency [15] | Potency [16] | Potency [17] | max response [18] -0.732% | max response [19] -19.5% | Potency [20]

ClC(Cl)(Cl)C(Cl)(Cl)Cl
inactive: Potency [1] > 92 µM | Potency [2] > 92 µM | Potency [3] > 92 µM | Potency [4] > 92 µM | caspase-3 activation [5] -0.424% | outcome [6] | outcome [7] | outcome [8] | outcome [9] | outcome [10] | outcome [11] | Potency [12] | outcome [13] | Potency [14] | Potency [15] | Potency [16] | Potency [17] | max response [18] -2.99% | max response [19] 3.22% | Potency [20]

NNC(N)=S
inactive: Potency [1] > 92 µM | Potency [2] > 92 µM | Potency [3] > 92 µM | Potency [4] > 92 µM | caspase-3 activation [5] 0.589% | outcome [6] | outcome [7] | outcome [8] | outcome [9] | outcome [10] | outcome [11] | Potency [12] | outcome [13] | Potency [14] | Potency [15] | Potency [16] | Potency [17] | max response [18] -1.77% | max response [19] 1.66% | Potency [20]

Cl/C=C/CCl
inactive: Potency [1] > 92 µM | Potency [2] > 92 µM | Potency [3] > 92 µM | Potency [4] > 92 µM | caspase-3 activation [5] 1.51% | outcome [6] | outcome [7] | outcome [8] | outcome [9] | outcome [10] | outcome [11] | Potency [12] | outcome [13] | Potency [14] | Potency [15] | Potency [16] | Potency [17] | max response [18] -3.36% | max response [19] 2.26% | Potency [20]
